# High-throughput results (PubChem BioAssay)
# Only some compounds are listed: those with a hit (about 21% of all), similar ones and a draw of the others.
# Pf growth 96h: P. falciparum growth inhibition at 96 hour, primary screen for plastid delayed-death inhibitors. P. falciparum luciferase reporter growth, 96 h. Potency, µM (top dose mostly 28.7 µM), inactives show top-dose activity change, negative = inhibition, hits mostly inhibitors. 6.9% of 320,000 active. AID 504834; note: potency is the fitted concentration of half-maximal effect; % is set by controls: 0 for no effect and ±100 for the full control effect
#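 Readout is luminescence from an integrated firefly luciferase in P. falciparum. Red cells, 2% hematocrit and 0.05% parasitemia final, were cultured with compound through two parasite generations (96 hours) at 37 C, 5% CO2.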
# Pf growth 48h: inhibits P. falciparum growth in the first generation, 48 h; 5.9% of 310,000 active; AID 504832; Potency, µM (top dose mostly 28.7 µM), without a hit: at the highest dose activity change, negative = inhibition, hits mostly inhibitors; P. falciparum luciferase growth in erythrocytes, 48 h; note: potency is the fitted concentration of half-maximal effect; % is set by controls: 0 for no effect and ±100 for the full control effect
#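 Read-out is firefly luciferase luminescence from an integrated reporter in P. falciparum, so falling signal marks reduced parasite growth. Infected erythrocytes were at 2% hematocrit and 0.1% parasitemia (final) in Albumax-supplemented RPMI 1640.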
# NS1 function inh: blocks influenza NS1 protein function; Potency, µM (series often up to 46.1 µM), for inactives: at the top dose activity, positive = more growth; 0.4% of 270,000 active; AID 2326; calls by dose curve; note: potency is the fitted concentration of half-maximal effect; actives are rising curves; nearly all actives have a fitted effect of over 50% in size
#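 Recovery from NS1-induced slow growth read by OD600 in budding yeast switched to galactose assay medium (pH 6.0, -URA) at 1:100 dilution. Compound 23 nl per well; the matching strain lacking NS1 serves as control.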
# Shiga toxin inh: blocks Shiga toxin action in Vero cells. Vero cells, Shiga toxin protein synthesis inhibition reporter. inhibition, % at 38.7 µM. 9.2% of 290,000 active. AID 2315; in the data active = inhibition mostly above about 28%, no sharp cut-off; inactive = mostly below about 43%; note: 0% is about no effect
# CHX counter: counter-screen hit for Shiga toxin inhibitors, cycloheximide. 12% of 300,000 active. cell reporter, cycloheximide protein synthesis inhibition counterscreen. max response, %; in the data active = max response mostly above about 13%, no sharp cut-off; inactive = mostly below about 14%; note: read at 38.3 µM for the half of the compounds with a filed dose; 0% is about no effect
# FBPA Giardia inh: Giardia lamblia aldolase inhibition. Potency, µM (top dose mostly 59.6 µM), for the others: at the highest dose activity, negative = inhibition, actives largely listed as inhibitors. A8B2U2. 0.71% of 290,000 active. purified Giardia FBPA; note: potency is the fitted concentration of half-maximal effect; % is set by controls: 0 for no effect and ±100 for the full control effect; nearly all actives have a fitted effect of over 55% in size
# Target sequence (A8B2U2 whole entry, looked up): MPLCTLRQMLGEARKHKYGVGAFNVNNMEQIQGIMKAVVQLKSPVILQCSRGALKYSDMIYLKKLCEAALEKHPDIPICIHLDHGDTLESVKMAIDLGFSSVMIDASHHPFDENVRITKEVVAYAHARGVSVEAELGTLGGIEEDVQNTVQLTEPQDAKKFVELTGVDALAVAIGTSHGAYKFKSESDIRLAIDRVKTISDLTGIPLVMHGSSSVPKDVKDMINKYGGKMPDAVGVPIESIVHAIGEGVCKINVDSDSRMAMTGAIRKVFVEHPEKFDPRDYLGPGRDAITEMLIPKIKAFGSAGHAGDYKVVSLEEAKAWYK
#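 40 nM FBPA preincubated 10 min at RT with compound (up to 57.5 uM final), then substrate plus GAPDH/TPI/NAD/arsenate coupling and diaphorase/resazurin added. Fluorescence read after 20 min at RT, 525/598 nm.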
# * hit, by the source's call; ? = inconclusive; · = not tested or not shown; [ ] = another dose, or the depositor's remark. Unless noted, calls come from the whole dose curve; as a rule, active = well fitted curve in the direction sought with a large enough effect; inconclusive = small, poorly fitted or top-dose-only effect, or another doubt; inactive = no such curve, though single readings can be large; an effect the other way counts as inactive or inconclusive.
SMILES,Pf growth 96h,Pf growth 48h,NS1 function inh,Shiga toxin inh,CHX counter,FBPA Giardia inh
Cc1cc(C)c(NC(=O)Cn2ncc3ccccc32)c(C)c1,2%,-4%,10%,9,6,-2%
COc1ccc(/C=C/C(=O)NNC(=O)c2ccncc2)c(OC)c1,43%,17%,·,·,·,·
COc1cc(OC)cc(C(=O)NC(=S)Nc2ccc3[nH]c(=O)[nH]c3c2)c1,-1%,-2%,15%,19,-7,-25%
CCN(Cc1cnn(C)c1)C(=O)c1cc(COc2ccc3c(c2)CCCC3)on1,-20%,3%,8%,-15,1,·
N=c1n(Cc2ccccc2)c2ccccc2n1CC(O)COc1ccccc1 (stereo unspecified),9.3µM*,15µM*,-5%,-15,-8,0%
O=C(NCCCn1ccnc1)C(=O)Nc1ccccc1,40%,24%,5%,28,16*,1%
Cc1nc2ccc(NC(=O)CSc3nnc(C)s3)cc2[nH]1,?,34%,-16%,-6,-3,?
Cc1oc(S(=O)(=O)N2CCCCC2)cc1NC(=O)Nc1ccc(F)cc1,5.9µM*,?,-1%,-2,6,-3%
COc1ccc(-c2nn(-c3ccccc3)cc2/C=N/N=C(N)N)cc1OC,1.9µM*,1.7µM*,10%,-5,-6,-1%
CC(OC(=O)c1c[nH]c2ccccc12)C(=O)N1CCCC1 (stereo unspecified),8%,?,·,·,·,·
O=C(c1c(F)cccc1F)N(C1CCCCC1)C1CCCCC1,-15%,10µM*,-38%,35,-2,4%
O=C(CN(Cc1ccccc1F)S(=O)(=O)c1ccc(Cl)cc1)NCC1CCCO1 (stereo unspecified),16%,-4%,0%,-4,-8,-1%
O=c1nc(-c2ccccc2)c2cc(SC(F)F)ccc2[nH]1,-8%,?,16%,2,3,2%
COc1ccc(/C(C#N)=C/c2ccccn2)cc1,92%,267%,-1%,110*,60*,0%
CC(C)Nc1nc(NC(C)C)nc(N(C#N)CCOc2ccc(Cl)cc2Cl)n1,?,10µM*,-3%,1,2,-9%
CN(C)C[C@H]1CCC2=C(C1=O)C(c1ccc(Cl)c(Cl)c1)C1=C(CC[C@H](CN(C)C)C1=O)O2,·,·,-11%,·,·,·
O=C1NC(=O)C2(CCCc3ccccc32)N1 (stereo unspecified),-26%,14%,0%,-5,-3,·
Cc1[nH]c2c(ccc3ccccc32)c1C1C(CCN)C1(C)C (stereo unspecified),·,10µM*,3%,-15,-2,2%
COC(=O)C1=C(C)NC(=O)/C1=C\c1ccc2c(c1)OCO2,?,?,-6%,14,34*,4%
O=C(Nc1ccccc1Cl)ON=C1c2ccccc2-c2ccccc21,65%,41%,-55%,45*,23*,-9%
COc1ccc2oc(C(=O)OCC(=O)N3CCCC(C)C3)c(C)c2c1 (stereo unspecified),4%,14%,·,·,·,·
CCOC(=O)c1[nH]c(C)c(C(=O)Nc2ccc(C)c(C)c2)c1C,5.9µM*,·,-6%,13,15*,9%
O=C(Nc1nc(=O)n(C(=O)C2CC2)s1)c1ccccc1,-8%,-6%,-26%,2,27*,-27%
Cc1oc(-c2ccc(Cl)cc2)nc1CN1CCC(C(=O)NCCCN2CCCC(C)C2)CC1 (stereo unspecified),7%,2.1µM*,2%,-5,-2,·
O=[N+]([O-])c1cccc(NC(=S)N2CCc3ccccc32)c1,?,9%,-25%,58*,32*,·
SMILES,Pf growth 96h,Pf growth 48h,NS1 function inh,Shiga toxin inh,CHX counter,FBPA Giardia inh
Cc1cc(C(=O)COc2ccccc2C(N)=O)c(C)n1C,0%,54%,·,28,5,1%
O=C(Nc1ccc(OCC(=O)N2CCOCC2)cc1)c1ccccc1F,?,31%,-6%,53,21*,4%
Cn1c2ccccc2c(=O)c2cc(C#CC3(O)CCCCC3)ccc21,124%,94%,7%,56*,27*,-24%
COc1ccc(-c2nn(-c3ccccc3)cc2/C=N/Nc2ccc3ccccc3n2)cc1OC,2.3µM*,2.6µM*,11%,80*,34*,3%
COc1ccc(-n2c(/C=C(\C)O)nc(=O)c3c(C)cc(C)nc32)cc1,·,0.83µM*,-11%,-5,5,2%
CC1CCN(CCCNC(=O)c2ccc3c(=O)n(Cc4ccc(Cl)cc4)c(=S)[nH]c3c2)CC1,33%[5.75 µM],13µM*,·,-13,2,5%
CC(=O)NC(Cc1ccccc1)C(=O)OCC(=O)c1ccc(Br)cc1 (stereo unspecified),110%,-11%,-15%,10,-3,5%
COc1ccccc1CCC(=O)N(C)CC(=O)Nc1ccc(Cl)c(C(F)(F)F)c1,?,-21%,-8%,5,-3,·
COc1ccc(C(=O)/C=C/c2ccc(OC)c(O)c2)c(F)c1,?,?,-28%,61*,68*,-21%
CCN(CC(=O)Nc1cccc(OC)c1)C(=O)c1ccco1,-17%,45%,-2%,6,3,1%
Cc1cc(C)c2c(n1)SCC(=O)N2CC(=O)Nc1ccc(Br)c(C)c1,0%,-8%,-2%,-4,-2,8%
CNC(=O)c1c(NC(=O)c2ccc(N3C(=O)CCC3=O)cc2)sc2c1CCCC2,?,8%,-3%,-2,-1,-3%
CCOc1ccc(CCNC(=O)CCNC(=O)c2ccccc2Cl)cc1OCC,?,12µM*,11%,-28,4,·
CC1CCN(C(=O)CSc2nc(=O)n3ccccc3n2)CC1,-15%,4%,·,·,·,·
COc1ccc(CN2CCCN(C)CC2)c(OC)c1C,-13%,-21%,4%,-1,1,?
N/C(=N\NC(=O)c1sccc1OCc1ccc(Cl)cc1Cl)c1ccccn1,?,3.3µM*,0%,-5,3,1%
C[N+]1(CC(COCc2ccccc2)OC(=O)Cc2ccccc2)CCOCC1 (stereo unspecified),?,13µM*,-3%,-2,-5,2%
CO/C([O-])=N/c1c[n+](-c2ccc(C)cc2)no1,-29%,69%,0%,43*,22*,0%
COc1ccc(-c2noc(N3CCC(C(=O)Nc4cc(OC)c(OC)c(OC)c4)CC3)n2)cc1,4%,?,-3%,-2,2,1%
Cc1ccc(NC(=O)CN(C)C(=O)c2cc3c(s2)CCCCC3)cc1,31%,5%,·,·,·,·
